Screening data deposited in PubChem by National Center for Advancing Translational Sciences (NCATS).
Hits are enriched below; roughly 19% of the tested compounds scored in any of these assays.
CHX counter: counter-screen for Shiga toxin inhibitors: cycloheximide protein synthesis inhibition; cell reporter, cycloheximide protein synthesis inhibition counterscreen; max response, %; 300,000 tested, 12% active; AID 2314; in the data active = max response mostly above about 13%, no sharp cut-off; inactive = mostly below about 14%; also: read at 38.3 µM for the half of the compounds with a filed dose
AMA1 RON2 block: disrupts binding of P. falciparum AMA1 to RON2 | AlphaScreen AMA1-biotinylated RON2 peptide binding | Potency, µM (doses to about 58.2 µM), hits mostly inhibitors | 360,000 tested, 0.2% active | AID 720542; also: nearly all actives have a fitted effect of over 45% in size
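AMA1 (3D7) with his tag at 25 nM final met compounds first, then biotinylated RON2 peptide at 25 nM; detection used donor plus acceptor beads, 10 µg/mL apiece, read by AlphaScreen after 30 min at room temperature.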
Shiga toxin inh: blocks Shiga toxin action in Vero cells. Vero cells, Shiga toxin protein synthesis inhibition reporter. inhibition, % at 38.7 µM. 290,000 tested, 9.2% active. AID 2315; in the data active = inhibition mostly above about 28%, no sharp cut-off; inactive = mostly below about 43%
SARS PLP yeast: inhibitors of SARS-CoV papain-like protease in yeast. S. cerevisiae expressing SARS-CoV PLpro, growth rescue. Potency, µM (series often up to 32.9 µM), most hits filed as activators. 330,000 tested, 0.19% active. AID 485353; calls by dose curve; also: nearly all actives have a fitted effect of over 55% in size
Pf growth 96h: inhibits malaria parasite growth, 96 h. AID 504834. Potency, µM (highest dose often 28.7 µM), actives largely listed as inhibitors. 320,000 tested, 6.9% active. P. falciparum luciferase reporter growth, 96 h
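Parasite growth measured via integrated firefly luciferase reporter in P. falciparum. Infected erythrocytes at 2% hematocrit, 0.05% parasitemia final were treated 96 hours at 37 C under 5% CO2, and luminescence was read.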
Pf growth 48h: P. falciparum growth inhibition at 48 hours (one generation); P. falciparum luciferase growth in erythrocytes, 48 h; Potency, µM (highest dose often 28.7 µM), most hits filed as inhibitors; 310,000 tested, 5.9% active; AID 504832
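Luciferase-expressing parasites in RBCs, 2% Hct / 0.1% parasitemia final; RPMI 1640 + 0.5% Albumax; 37 C, 5% CO2, one generation; luminescence read-out, lower signal = inhibition.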
A number is an active result; 0 = inactive; ? = inconclusive; - = no result shown; [ ] = remark or other dose. Unless noted, calls follow the shape of the dose curve; as a rule, active = well fitted curve in the direction sought with a large enough effect; inconclusive = small, poorly fitted or top-dose-only effect, or another doubt; inactive = no such curve, though single readings can be large; an effect the other way counts as inactive or inconclusive.

SMILES	CHX counter	AMA1 RON2 block	Shiga toxin inh	SARS PLP yeast	Pf growth 96h	Pf growth 48h
CCn1c(SCC(=O)Nc2nccs2)nnc1-c1ccc(S(=O)(=O)N2CCCCCC2)cc1	0	0	0	0	0	-
COc1cc(OC)cc(-n2nnnc2SCC(=O)N2CCCC2)c1	0	0	0	0	?	0
CC(C)N1CCc2c(sc(NC(=O)c3ccc(C(=O)c4ccccc4)cc3)c2C(N)=O)C1	0	?	0	0	?	13.1µM
CCn1c(-c2ccc3ncccc3c2)n[nH]c1=S	0	0	0	0	0	0
COC1OC2COC(c3ccccc3)OC2C2OC12 (centres undefined)	-	0	-	-	-	-
COc1ccccc1CCC(=O)Nc1cc(S(=O)(=O)N2CCCCC2)ccc1N1CCN(C)CC1	-	0	-	0	?	11.7µM
Cc1ccc(C)c(Cn2nnc3c(=O)[nH]c(C(=O)NCC4CCCO4)nc32)c1 (centres undefined)	0	0	0	0	?	?
CS(=O)(=O)N1CCC(C(=O)Nc2cc(Cl)c(Cl)cc2Cl)CC1	0	0	0	0	2.1µM	0
CN(C)Cc1csc(NC(=O)Nc2ccccc2C(C)(C)C)n1	-	0	-	-	-	-
COc1ccc(N/C=C(\C=C\C#N)S(=O)(=O)c2ccccc2)cc1	0	0	0	0	0	0
O=C(NCCCn1ccnc1)Nc1cccc(Cl)c1	0	25.1µM	0	0	0	0
CCOC(=O)c1c(S(=O)(=O)NCC(=O)Nc2cc(C)ccc2OC)c(C)n(C)c1C	0	0	0	0	9.3µM	0
CC1(C)CC2(CCO1)OC(=O)CC2C(=O)NCc1ccccc1 (centres undefined)	0	0	0	0	0	0
CC1OC(C(C)(C)C)Cc2[nH][nH]c(=O)c21 (centres undefined)	-	0	-	-	-	-
CCOc1ccc2oc(C(=O)N3CCN(c4ccccn4)CC3)c(C)c2c1	0	?	0	0	13µM	0
COc1ccc(-n2c(SCC(=O)Nc3ccccc3)nc3c(c2=O)SCC3)cc1	0	0	0	0	0	-
C/C(=N/N=C/c1ccccc1O)c1ccccc1O	43	0	89	0	0	0[0.00184 µM]
CC1CC=CC2C1C(=O)N(Cc1ccccc1)C2c1ccc(F)c(/C=C/c2ccccc2)c1 (centres undefined)	0	-	0	-	-	-
O=S(=O)(Nc1nccs1)c1ccc(F)cc1	38	0	59	0	?	0
COCCCNC(=O)COc1ccc(Br)cc1Cl	38.1	0	88.3	0	?	0
COc1ccc(C[C@H]2CN3C(=NC[C@@H]3Cc3ccccc3)N2CCNC(=O)c2ccc(C)c(Br)c2)cc1	0	0	0	0	5.2µM	?
CCNc1nc(NCC)n2c(SCC(=O)Nc3cccc(Cl)c3)nnc2n1	-	0	-	0	5.22µM	11.7µM
CN(C)c1ccc(CC(=O)N2CCCCC2c2cc(C(=O)Nc3ccccc3)no2)cc1 (centres undefined)	-	0	-	-	-	-
O=C(Nc1cc(S(=O)(=O)N2CCOCC2)ccc1N1CCCCC1)c1ccccc1	-	0[11.6 µM]	-	0	4.7µM	?
CCN(CC)S(=O)(=O)c1cc(NC(=O)c2ccc(-n3cncn3)c([N+](=O)[O-])c2)ccc1C	0	0	0	0	15µM	13µM
SMILES	CHX counter	AMA1 RON2 block	Shiga toxin inh	SARS PLP yeast	Pf growth 96h	Pf growth 48h
O=S1(=O)C2CC3C=CC2(O3)C(O)C(Cc2ccccc2)N1Cc1cccc(F)c1 (centres undefined)	0	-	0	-	-	-
COc1ccc(NC(=O)CCN2CCN(c3ccccc3F)CC2)c(OC)c1	0	0	-	-	10.4µM	?
CC(C)CCOc1ncnc2c1sc1nc3c(cc12)CSC(C)(C)C3	15	0	0	0	?	12µM
Cn1c(N)c(C(=O)COC(=O)C2(c3ccccc3F)CCCC2)c(=O)n(C)c1=O	0	0	0	0	0	0
C[C@]12C(=O)N(c3ccccc3)C(=O)N1[C@@H]1c3ccccc3OC[C@@H]1[C@H]2c1ccccc1	0	0	0	0	0	?
Cc1cc(C)cc(NC(=S)N2CCN(S(=O)(=O)c3ccccc3)CC2)c1	0	0	0	0	3.7µM	?
CCOc1cccc(CN2CCC(n3nccc3NC(=O)c3ccc4c(c3)OCO4)CC2)c1	0	0	0	0	0	?
O=C1OCC/C1=C\OCCCO/C=C1\CCOC1=O	0	0	0	0	0	0
COc1ccccc1NS(=O)(=O)c1cc(NC(=O)c2ccc(=O)[nH]c2)ccc1N1CCOCC1	0	0[2.32 µM]	0	0	12µM	?
